Compounds without any hit were thinned out: in the full panel of roughly 83,000, 20% have a hit.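 Compound tested at a single concentration for 48 hours in 96-well plates; a percent growth value below 10 was scored as active.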 Values without a mark were called inactive. Calls of active or inactive are those of the source.
system: SK-MEL-2 melanoma; assay: NCI-60 one-dose screen, 48 h (100 = growth as untreated, 0 = no growth, -100 = all killed); settings: 10 µM unless noted
Description: Growth inhibition of the SK-MEL-2 human tumor cell line is measured as a screen for anti-cancer activity. Cells are grown in 96 well plates and exposed to the test compound for 48 hours. Compounds are tested at a single concentration, which is 10^-5 M for most compounds. The reported endpoint is percent growth (GI% or GIPRCNT), where numbers from 0 - 100% represent growth inhibition, and numbers from -100% - 0 represent cell death. For example, a value of 40 represents 60% growth inhibition. A value of 0 means no net growth occurred over the course of the experiment. A value of -40 indicates 40% of cells at the beginning of the experiment died by the end of the experiment. A value of -100 means all cells are dead at the end of the experiment.
NCI-60 Human Tumor Cell Lines Screen was performed using the standard one-dose NCI protocol, which is described in more detail at https://dtp.cancer.gov/discovery_development/nci-60/default.htm.
Compounds with GIPRCNT values below 10 were considered active. Activity score was based on GIPRCNT using the following formula: […]
Score is 0 for GIPRCNT values of 100 or above, 50 for GIPRCNT values of 0, and 100 for GIPRCNT values of -100.

Row | Compound | growth
1 | O=C(OCc1ccc2c(Cl)cc(Cl)c(O)c2n1)N1CCN(C(=O)c2cc3cc(F)ccc3[nH]2)CC1 | 22.9%
2 | CCn1cc(-c2ccnc(NCCNS(=O)(=O)c3cccc4ccccc34)c2)c(-c2cccc(O)c2)n1 | 111%
3 | Cc1ccccc1OC(=O)c1cccc(Cl)c1 | 103%
4 | COc1cc(/C=C/C(=O)/C=C/c2ccc(-n3ccnc3C)cc2)ccc1O | 100%
5 | Cc1ccc(-c2cc(-c3ccc(C)cc3)nc(N3CCN(CCNc4ccnc5cc(Cl)ccc45)CC3)n2)cc1 | 65.4%
6 | CCOC(=O)c1nc2c3ccccc3ccn2c1C(=O)OC | 102%
7 | O=C(Nc1cccnc1)c1ccc2ccc3ccc(C(=O)Nc4cccnc4)nc3c2n1 | 25.8%
8 | Cn1cc(-c2noc(C(=O)c3cn(C)c4ncccc34)n2)c2ccccc21 | 107%
9 | C[C@H]1[C@H](C)CC[C@]2(C(=O)O)CC[C@]3(C)C(=CC[C@@H]4[C@@]5(C)C/C(=C/c6ccco6)C(=O)C(C)(C)[C@@H]5CC[C@]43C)[C@H]12 | -64% [100 µM] (active)
10 | CCOc1cc(NC(=O)c2ccccc2)c(OCC)cc1N | 112%
11 | COc1ccc(C2=C(c3cn(C)c4ccccc34)C(=O)OC2)cc1OC | 33.6%
12 | COc1ccc2nc3ccccc3c(NCCNCCO)c2c1 | -56.1% (active)
13 | CC1(C)C(=O)/C(=C\c2cccnc2)C[C@]2(C)[C@H]3CC[C@@H]4[C@H]5[C@H](C(=O)/C=C/c6cccnc6)CC[C@]5(C(=O)O)CC[C@@]4(C)[C@]3(C)CC[C@@H]12 | -55.1% [100 µM] (active)
14 | COc1ccc2[nH]c(C(=O)N3CCN(C(=O)OCc4ccc5c(Br)cc(Br)c(O)c5n4)CC3)cc2c1 | -89.5% (active)
15 | O=S(=O)(NCCNc1nccc(-c2c(-c3cccc(F)c3)nc3occn23)n1)c1ccc(C(F)(F)F)cc1 | 92.2%
16 | CCOC(=O)c1nn(C2CCCCO2)c2ccc(NC(=O)Cn3nnc4ccccc43)cc12 (stereo not given) | 113%
17 | COc1cc2c(c(Br)c1N)-c1cc(Br)c(N)cc1C2=O | 108%
18 | CCOC(=O)CCC[P+](c1ccccc1)(c1ccccc1)c1ccccc1 | 85.4%
19 | C=C(C)C1CCC2(C(=O)O)CCC3(C)C(CCC4C5(C)CCC(OC(=O)NCc6ccccc6)C(C)(C)C5CCC43C)C12 (stereo not given) | 54.6%
20 | COc1ccccc1S(=O)Nc1ccccc1 (stereo not given) | 82.5%

Row | Compound | growth
21 | CSc1nc2sc3cc(Cl)c(Cl)cc3n2c(=N)c1C#N | 102%
22 | C=C(C)[C@@H]1CC[C@]2(c3ncc(C)o3)CC[C@]3(C)[C@H](CC[C@@H]4[C@@](C)(CCC#N)[C@H](C(=C)C)CC[C@]43C)[C@@H]12 | -89.5% [100 µM] (active)
23 | NC(=S)Cc1ccccc1 | 103%
24 | C=C(C)[C@@H]1CC[C@]2(C(=O)NCCCN)CC[C@]3(C)[C@H](CC[C@@H]4[C@@]5(C)CC[C@H](O)C(C)(C)[C@@H]5CC[C@]43C)[C@@H]12 | -24.2% [100 µM] (active)
25 | CC1=CC[C@@H]2C(C)(C)[C@@H](O)CC[C@@]2(C)[C@@H]1COc1ccc2ccc(=O)oc2c1 | 68.1%
26 | O=C1Cc2c(sc3c(F)cccc23)C(c2ccccc2[N+](=O)[O-])N1 (stereo not given) | 126%
27 | CCOC(CNC(=O)c1cccc([N+](=O)[O-])c1)OCC | 97.2%
28 | CCN=Cc1c(O)c(O)c(C(C)C)c2cc(C)c(-c3c(C)cc4c(C(C)C)c(O)c(O)c(C=NCC)c4c3O)c(O)c12 | 51.4%
29 | O=C(CSc1nc2ccc([N+](=O)[O-])cc2[nH]1)Nc1cccc(Cl)c1 | 7.44% (active)
30 | C=C(C)[C@@H]1CC[C@]2(C(=O)NCCNCCNCCN)CC[C@]3(C)[C@H](CC[C@@H]4[C@@]5(C)CCC(=O)C(C)(C)[C@@H]5CC[C@]43C)[C@@H]12 | 56.4% [100 µM]
31 | CCOC(=O)C1=C(C(=O)c2ccc(Br)cc2)C(c2ccc(Br)cc2)NC(=S)N1 (stereo not given) | 110%
32 | Cc1ccc(NC(=O)N[C@@H](Cc2cc(F)cc(F)c2)C(=O)N[C@@H]2C(=O)N3CCC[C@H]3C(=O)N3CCOC[C@H]3C(=O)N[C@@H](C)C(=O)N3C[C@H](C)C[C@H]3C(=O)O[C@H]2C)cc1 | 40.7%
33 | COc1ccc(/C=C(/C(=O)c2ccc(Cl)cc2)C(=O)C(F)(F)F)cc1 | 86.4%
34 | Cn1cc(-c2nnc(-c3cn(C)c4ncccc34)o2)c2ccccc21 | 34.4%
35 | COc1ccc(C2CC(c3cc(OC)c(OC)c(OC)c3)=NN2C(C)=O)cc1OCC(=O)Nc1nc2ccc(C(F)(F)F)cc2s1 (stereo not given) | 92.3%
36 | O=c1[nH]c(CN2CCN(c3cccc(Cl)c3)CC2)nc2cc(Cl)ccc12 | 46.7%
37 | NC(=O)c1c(NC(=O)COC(=O)Cc2ccccc2F)sc2c1CCC2 | 99.9%
38 | Nc1ccc2c(c1)Cc1cc(NC(=O)C(F)(F)F)ccc1-2 | 98.6%
39 | CC(C)=CCC[C@](C)(O)[C@H]1CC[C@]2(C)[C@@H]1CC[C@@H]1[C@@]3(C)CC/C(=N/O)C(C)(C)[C@@H]3CC[C@]12C | -23.2% [100 µM] (active)
40 | O=C(CCN1CCCCC1)c1ccc(Cl)cc1 | 104%

Reference: PubChem BioAssay (NCI)
